# Source: PubChem (National Center for Advancing Translational Sciences (NCATS))
# The list is not random: actives were taken first. Their share in the collection is about 1.7%.
# GLP1R inv ag = qHTS of GLP-1 Receptor Inverse Agonists (Inhibition Mode). Glucagon-like peptide 1 receptor (Homo sapiens), P43220. HEK293 GLP-1R CRE-luciferase, luminescence, 24 h; GLP-1R form is constitutively active. Potency, µM (titrated, usually from 38.3 µM), inactives show at the top dose activity change, negative = inhibition, most hits filed as inhibitors. hit rate 1.6% among 410,000; note: potency is the fitted concentration of half-maximal effect; % is set by controls: 0 for no effect and ±100 for the full control effect; nearly all actives have a fitted effect of over 55% in size
# Target sequence (P43220 whole entry, looked up): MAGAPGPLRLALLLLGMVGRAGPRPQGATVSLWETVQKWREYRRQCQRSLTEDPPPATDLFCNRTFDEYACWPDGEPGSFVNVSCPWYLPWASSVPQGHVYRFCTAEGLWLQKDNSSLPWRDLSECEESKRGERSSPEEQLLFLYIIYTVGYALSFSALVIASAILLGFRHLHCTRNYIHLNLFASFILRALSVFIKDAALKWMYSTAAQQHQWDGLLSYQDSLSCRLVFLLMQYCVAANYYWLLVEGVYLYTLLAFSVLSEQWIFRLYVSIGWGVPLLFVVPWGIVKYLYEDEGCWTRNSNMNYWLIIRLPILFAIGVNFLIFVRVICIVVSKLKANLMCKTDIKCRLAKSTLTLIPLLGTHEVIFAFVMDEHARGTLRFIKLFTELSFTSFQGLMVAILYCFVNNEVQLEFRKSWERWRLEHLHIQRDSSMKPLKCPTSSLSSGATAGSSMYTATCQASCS
#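 Constitutively active GLP-1R drives a cAMP-responsive luciferase in stably transfected HEK293 cells; test compounds are added after overnight (12 h) attachment and left 24 hr, and signal loss in luminescence marks inhibition.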
# GLP1R cytotox = qHTS of GLP-1 Receptor Inverse Agonists: Cytotox Screen. hit rate 0.13% among 410,000. Potency, µM (series often up to 38.3 µM), for the others: at the top dose activity change, negative = inhibition, most hits filed as inhibitors. AID 624418, 2012. HEK293 cAMP-luciferase reporter cells, luminescence, 24 h;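 note: loss of luciferase light is scored as toxicity; potency is the fitted concentration of half-maximal effect; % is set by controls: 0 for no effect and ±100 for the full control effect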
#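 Cells in DMEM/10% Nu serum/1% pen-strep, 1536-well format. Pre-incubated 12 h, dosed with 23 nL compound, incubated a further 24 h. Luciferase detection, 12 min at room temp, luminescence.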
# PTHR1 ag = qHTS for PTHR1 Agonists: Primary Screen. Parathyroid hormone/parathyroid hormone-related peptide receptor (Homo sapiens), Q03431. HEK293 GP2 PTHR1 cells, GloSensor cAMP luminescence, 1 h. Potency, µM (titrated, usually from 115 µM), inactives show at the top dose activation, usual class: activators. hit rate 0.075% among 410,000; note: potency is the fitted concentration of half-maximal effect; nearly all actives have a fitted effect of over 55% in size
#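 HEK-293-derived GP2 cells expressing PTHR1 and a GloSensor cAMP reporter, 3,000/well, plated overnight, given luciferin plus IBMX (each 0.5 mM as added) for 1 h at 37 °C, then compound for 1 h at 37 °C. Luminescence was read after 15 min at room temperature.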
# Pin1 inhibitor = qHTS Assay to Find Inhibitors of Pin1; Pin1 FP peptide displacement, HiFluor488, 10 min; Potency, µM (titrated, usually from 115 µM), for inactives: at the highest dose activity, negative = inhibition, hits mostly inhibitors; hit rate 0.009% among 390,000; AID 504891, 2011; active = well fitted inhibition curve with a large enough effect in the polarisation, with a control signal flat, not every such curve was filed as active; inconclusive = small, poorly fitted or top-dose-only effect, or effect the other way, or a change in a side signal; inactive = no such curve, though single readings can be large or run the other way; the % refers to the polarisation; note: potency is the fitted concentration of half-maximal effect; % is set by controls: 0 for no effect and ±100 for the full control effect
# Target sequence (Q13526 whole entry, looked up): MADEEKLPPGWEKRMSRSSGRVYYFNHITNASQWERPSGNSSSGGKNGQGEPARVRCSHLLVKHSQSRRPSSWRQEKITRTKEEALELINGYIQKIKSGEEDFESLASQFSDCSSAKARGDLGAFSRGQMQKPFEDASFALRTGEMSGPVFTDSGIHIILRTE
# miR-21 act = qHTS Assay for Modulators of miRNAs and/orActivators of miR-21; HeLa miR-21 FLuc reporter, luciferase, 48 h; Potency, µM (doses to about 38.3 µM), for the others: top-dose activity change, positive = activation, hits mostly activators; 340,000 tested, under 10 active;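 note: % of control where 0% means no effect; miR-21 action dims this reporter so a rising signal means less miR-21 action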
#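 Compounds were titrated across several concentrations (up to approximately 40 uM) and incubated 48 hours with HeLa miR-21-FLuc reporter cells (miR-21 target sequence downstream of FLuc, endogenous miR-21). Readout was firefly luciferase luminescence after lytic detection reagent.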
# GLP-1R agonist = qHTS of GLP-1 Receptor Agonists | hit rate 0.007% among 380,000 | Glucagon-like peptide 1 receptor (Homo sapiens), P43220 | HEK293 GLP-1R CRE-luciferase, luminescence, 4-6 h; cells express a hypersensitive GLP-1R form | Potency, µM (series often up to 45.6 µM), for the others: at the highest dose activation, actives largely listed as activators | AID 624172, 2012; note: potency is the fitted concentration of half-maximal effect; % of control where 0% means no effect
# Active calls of the source: *; i = inactive; u = inconclusive; x = no result given; [ ] = remark or other dose. Unless noted, calls come from the whole dose curve; as a rule, active = well fitted curve in the direction sought with a large enough effect; inconclusive = small, poorly fitted or top-dose-only effect, or another doubt; inactive = no such curve, though single readings can be large; an effect the other way counts as inactive or inconclusive.
SMILES,GLP1R inv ag,GLP1R cytotox,PTHR1 ag,Pin1 inhibitor,miR-21 act,GLP-1R agonist
CC(C1CC1)N(Cc1ccccc1)C(=S)Nc1ccccc1 (stereo not given),u,-13%,-12%,-1%,-5%,14%
Cc1ccc(-c2cc(C3C4C=CCC(C)C4C(=O)N3Cc3ccccc3)ccc2F)cc1 (stereo not given),x,x,x,-8%,x,x
Cc1cc(C)c(N=C2SCC(=O)N2Cc2ccco2)c(C)c1,u,6%,-4%,-4%,0%,9%
CN(C)c1ccc(/C=C/c2nc3ccccc3c(=O)[nH]2)cc1,u,64%,i,37%,-10%,0%
CCOC(=O)c1cccc(NC(=O)N2Cc3ccccc3Oc3ncccc32)c1,14%,-4%,-58%,9%,-9%,x
Cc1cc(N)c2cc(NC(=O)/C=C/c3ccccc3Cl)ccc2n1,11µM*,-20%,i,34%,u,-7%
COc1ccc(C(=O)/C(=C/O)N=Nc2ccc(F)cc2)cc1,10µM*,u,-12%,-1%,29%,8%
COc1cc(OC)cc(C2=Nn3c(nnc3-c3ccccc3OC)SC2)c1,x,x,x,-4%,x,x
Cc1ccc(C2C(C=Nc3c(C)n(C)n(-c4ccccc4)c3=O)=C(c3ccccc3)Oc3ccccc32)cc1 (stereo not given),4µM*,-1%,i,2%,4%,-8%
CCCCS/C(N)=N/N=C/c1ccccc1O,u,2.8µM*,-37%,-1%,-48%,25%
c1ccc(Nc2nc(NCc3ccco3)c3ccccc3n2)cc1,2.2µM*,u,-19%,-6%,u,-9%
CCOC(=O)c1c2c(n(Cc3ccccc3)c1C)C(=O)C(=O)c1ccccc1-2,u,5µM*,-28%,6%,x,-22%
Cc1ccc(O)c(-c2cc(-c3ccccc3[N+](=O)[O-])[nH]n2)c1,u,u,-14%,-12%,-43%,-1%
COC(=O)c1c(C)oc2ccc(N(C(=O)c3ccncc3)S(=O)(=O)c3ccc(OC)cc3)cc12,u,u,-67%,5%,24%,x
COc1ccc(-c2cnc(N3CCC(C(N)=O)CC3)s2)cc1OC,x,x,x,-3%,x,x
CCOc1cc(C2c3c(oc4ccccc4c3=O)C(=O)N2Cc2ccc3c(c2)OCO3)ccc1O (stereo not given),3%,1%,-17%,2%,0%,x
COc1ccc(NC(=O)CCSc2nc(-c3ccco3)cc(C(F)(F)F)n2)cc1OC,-17%,0%,i,2%,-2%,x
COc1ccc(CCNC(=O)c2cc(-c3ccc(C)c(C)c3)nc3ccccc23)cc1OC,-13%,-14%,-35%,2%,8%,x
Cc1ccc(C2c3c(-c4ccccc4O)n[nH]c3C(=O)N2Cc2ccncc2)cc1 (stereo not given),0%,-41%,-10%,-4%,20%,0%
Cc1ccc(C2(c3ccccc3)NC(=O)N(CC(=O)NCc3ccccc3)C2=O)cc1C (stereo not given),6.3µM*,-17%,-8%,-1%,x,0%
COC(=O)c1ccc(=O)c2nc3/c(=C/O)c(O)cc(=O)c3[nH]c12,-25%,u,-3%,7.1µM*,7%,4%
CCOC(=O)c1c(NC(=O)Nc2ccc(Cl)cc2)sc(C)c1C,14%,1%,i,3%,-1%,-9%
COc1ccc(-c2noc(CCC(=O)NCC3CCN(Cc4cccc(C)c4)CC3)n2)cc1,11µM*,-29%,-8%,2%,11%,3%
CCC[C@H]1CN(c2ccc(Br)cc2)C(=O)[C@@H]1CC(=O)Nc1ccccc1,11µM*,-4%,i,x,x,0%
CCOC(=O)c1cc(-c2ccc(F)cc2)n(CCC(=O)Nc2ccccc2OC)c1C,10µM*,-3%,-10%,27%,12%,x
SMILES,GLP1R inv ag,GLP1R cytotox,PTHR1 ag,Pin1 inhibitor,miR-21 act,GLP-1R agonist
Cc1ccc(OCCOC(=O)c2c(-c3ccccc3)noc2C)cc1,u,5%,-4%,-1%,18%,16%
CC(C)c1onc(C(=O)N2CCN(C(c3ccccc3)c3ccccc3)CC2)c1[N+](=O)[O-],2.5µM*,27%,-16%,1%,4%,-3%
Cc1cccc(C)c1OC(=O)CCN1C(=O)C2C3C=CC(C4CC34)C2C1=O (stereo not given),7.1µM*,4%,-45%,-1%,0%,2%
CN(C)S(=O)(=O)c1ccc(NC(=O)Cc2ccc(S(=O)(=O)N3CCOCC3)s2)cc1,7%,15%,i,11%,0%,8%
O=C(c1ccc(CS(=O)c2ccccc2Cl)o1)N1CCN(c2cccc(C(F)(F)F)c2)CC1 (stereo not given),u,-26%,-42%,-2%,u,x
O=S(=O)(c1ccccc1Br)N1CCN(c2nc(-c3ccccc3)nc3ccccc23)CC1,x,x,x,0%,x,x
O=S(=O)(c1ccc2c(c1)OCCO2)N1CCN(S(=O)(=O)c2cccs2)CC1,x,x,x,1%,x,x
Cc1ccccc1Nc1nc(NCc2ccco2)c2ccccc2n1,4µM*,u,i,2%,2%,-1%
Cc1ccc(SCc2nc3ccccc3n2CC(=O)Nc2ccc(Cl)cc2)cc1,0%,-29%,-18%,27%,-11%,-17%
Cc1cc(C)n(CC(O)Cn2c3ccc(Br)cc3c3cc(Br)ccc32)c(=O)n1 (stereo not given),11µM*,5%,i,19%,22%,-4%
Cc1ccc(N(Cc2cc(=O)[nH]c3ccccc23)C(=O)CCl)c(C)c1,5.6µM*,-26%,-3%,u,u,-4%
CCn1c(=O)c(C(=O)CN(C)Cc2cccc(OC)c2OC)c(N)n(Cc2ccccc2)c1=O,u,-19%,-3%,-30%,-3%,-18%
O=C(Nc1ccccc1)Nc1csc2ccccc12,8.9µM*,0%,-5%,11%,-10%,0%
CCCn1c(COc2ccccc2OC)nc2ccccc21,10µM*,-14%,i,-3%,-26%,-11%
CCCCN1C(=O)N(CCc2ccc(F)cc2)S(=O)(=O)c2cc(C(F)(F)F)ccc21,10µM*,4%,-33%,u,x,4%
O=C1CC(c2ccccc2)Sc2ccccc2N1Cc1ccccc1F (stereo not given),10µM*,-7%,-26%,16%,5%,-1%
COc1cc(F)c(S(=O)(=O)N2CCN(S(=O)(=O)c3ccc(N)cc3)CC2)c(F)c1,x,x,x,5%,x,x
CN(CC(=O)NCCc1ccc(F)cc1)Cc1ccc(Br)cc1,10µM*,5%,-4%,-1%,-5%,21%
O=C(NC1CCN(Cc2ccccc2)CC1)c1cccc(NS(=O)(=O)c2ccc(Br)cc2)c1,11µM*,-27%,-16%,-2%,x,0%
COc1ccc2c(c1)CC(N1CCN(C)CC1)c1cc(OC)ccc1S2 (stereo not given),2.5µM*,u,i,4%,x,9%
